This is a sample that favours compounds with a hit; in the whole collection about 2.6% have one here.
FLuc inh = blocks Photinus pyralis firefly luciferase activity; purified firefly luciferase, luminescence, 8 min; P08659; 72,000 compounds, 2.2% hits; Potency, µM (titrated, usually from 57.1 µM), for the others: top-dose activity change, negative = inhibition, hits mostly inhibitors; also: potency is read from the fitted curve at half-maximal effect; % is scaled to controls: 0 for no effect and ±100 for the full control effect; nearly all actives have a fitted effect of over 40% in size
Target sequence (P08659 whole entry, looked up): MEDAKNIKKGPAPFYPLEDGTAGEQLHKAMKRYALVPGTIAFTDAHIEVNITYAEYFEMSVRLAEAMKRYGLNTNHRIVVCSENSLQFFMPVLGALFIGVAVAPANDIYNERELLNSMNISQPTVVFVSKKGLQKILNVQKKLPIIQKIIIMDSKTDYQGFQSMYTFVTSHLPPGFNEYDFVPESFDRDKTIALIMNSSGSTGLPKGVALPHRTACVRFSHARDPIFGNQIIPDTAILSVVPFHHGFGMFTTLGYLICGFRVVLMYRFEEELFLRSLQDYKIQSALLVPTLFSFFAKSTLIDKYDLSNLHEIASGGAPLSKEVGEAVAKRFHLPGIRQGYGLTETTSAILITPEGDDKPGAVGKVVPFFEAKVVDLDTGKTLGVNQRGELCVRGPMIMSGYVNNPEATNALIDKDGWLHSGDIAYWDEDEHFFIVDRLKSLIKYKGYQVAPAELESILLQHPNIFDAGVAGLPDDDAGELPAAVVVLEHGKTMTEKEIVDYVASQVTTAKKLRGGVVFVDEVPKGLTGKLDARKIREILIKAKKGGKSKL
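Substrate buffer containing 10 uM ATP (pH 7.2 imidazole, Mg2+, KCl, detergent, BSA) is dispensed, compound pinned in, then luciferase/luciferin detector mix added. After 8 min at ambient temperature, light output is measured.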
HBB splicing = hemoglobin beta splicing modulation; AID 925; 65,000 compounds, 0.06% hits; HBB splicing reporter cell assay, activation; EGFP reporter with mutant IVS2-654 intron; response scale: normalised to 500 nM splice-correcting PNA; Potency, µM (titrated, usually from 46.1 µM), without a hit: at the top dose activation, actives largely listed as activators; also: potency is read from the fitted curve at half-maximal effect; 0% is about no effect
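Compounds were applied for 2 days to HeLa EGFP-654 cells, 500/well in Optimem with 2% FCS. The reporter's EGFP is disrupted by mis-splicing of beta-globin intron IVS2-654. Readout: summed well GFP fluorescence from 488 nm laser scanning; reference was 500 nM antisense […] 654 PNA.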
GFP derepression = derepresses silenced GFP locus in mouse C127i cells. mouse C127i GFP locus derepression, cytometry, 30 h. Potency, µM (top dose mostly 46.1 µM), for the others: top-dose GFP derepression (activation). 68,000 compounds, 0.09% hits; also: % of control where 0% means no effect
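Murine C127i mammary cells carrying a silenced, stably integrated CMV-driven GFP reporter were treated with compound for 30 hours at 37 C. After PBS washes, GFP-positive cells were counted by laser-scanning microplate cytometry.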
PK Bst = pyruvate kinase (B. stearothermophilus) modulation; purified pyruvate kinase, luminescence ATP production; ribose 5-phosphate activator present at AC10; Potency, µM; 51,000 compounds, 1.2% hits; in the data active = potency below about 11 µM; inconclusive = mostly about 12 µM to 25 µM;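 the screen sought inhibitors and activators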;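 also: potency is read from the fitted curve at half-maximal effect; scaled between full activation by ribose 5 phosphate and full inhibition by luteolin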
* marks the source's active call; other numbers are inactive results; i = inactive; ? = inconclusive; . = not tested or not shown; ! = not active in a repeat; [ ] = remark or other dose. Unless noted, calls follow the shape of the dose curve; as a rule, active = well fitted curve in the direction sought with a large enough effect; inconclusive = small, poorly fitted or top-dose-only effect, or another doubt; inactive = no such curve, though single readings can be large; an effect the other way counts as inactive or inconclusive.

SMILES | FLuc inh | HBB splicing | GFP derepression | PK Bst
O=C(Nc1cccc(Cn2cccn2)c1)c1cc2c(s1)CCCC2 | 13µM* | 0% | 4% | i
Cc1ccccc1C(=O)Nc1ccccc1 | -19% | -2% | 3% | .
COc1ccccc1CC(=O)NC1CC(C)(C)NC(C)(C)C1 | 0% | . | -1% | >57
O=C(Nc1cccc2nsnc12)c1ccc2c(c1)OCCO2 | 20µM* | 0% | 1% | .
CC(C)Nc1ncnc2c1cnn2-c1ccc(Cl)cc1 | 2.5µM* | -1% | . | .
CCCC[C@@H]1CN2[C@H](c3ccc(Br)cc3)[C@@H](C)CC[C@H]2C(=O)O1 | 2%[11.4 µM] | 4%[9.22 µM] | . | .
CC(C)C(=O)NC(=O)C1CCCN1C(=O)/C=C/c1ccccc1 (stereo unspecified) | . | 2%[9.22 µM] | . | .
CCCCCOc1ccc(CN2CCOCC2)cc1Cl | 25µM* | 0%[57.5 µM] | 4% | .
CC1(C)Oc2ccc(NC(=O)C3COc4ccccc4O3)cc2O1 (stereo unspecified) | 13µM* | 1% | -1% | ?
Cn1ccc2cc3c(cc21)CCN3C(=O)Nc1cccnc1 | 25µM*! | 0% | 0% | .
Cc1nn(C(=O)c2ccc3c(c2)OCO3)c(N)c1-c1ccccc1 | 2µM* | 0% | . | .
Cc1ccc(/C(O)=C2\C(=O)C(=O)N(CCCN(C)C)C2c2ccccn2)cc1 (stereo unspecified) | 2% | -1%[57.5 µM] | 5% | >57
CN1CCN([C@@H]2Cc3ccccc3Sc3ccc(Cl)cc32)CC1 | 0% | -1% | 4% | .
CN1C[C@H](c2ccccc2)C(O)([C@]2(c3ccccc3)CN(C)C[C@@H](c3ccccc3)C2=O)[C@H](c2ccccc2)C1 (stereo partly specified) | 0%[11.4 µM] | 1%[9.22 µM] | 0%[9.22 µM] | .
COC(=O)[C@@]1(Cc2ccccc2)[C@H]2c3cc(C(=O)N(C)C)n(Cc4ccsc4Br)c3C[C@H]2CN1C(=O)c1ccccc1 | . | -1% | . | .
CCc1ccc2oc(-c3cc(N)cc(C)c3O)nc2c1 | 2.5µM* | 0% | 0% | 3.6*
CC(=O)c1cccc(NC(=O)c2cc(C(C)C)on2)c1 | 16µM* | -1% | 0% | .
c1ccc(-c2cccc(-c3ccccn3)n2)nc1 | -5% | 0%[57.5 µM] | -2% | >11
COc1ccccc1CN1CC[C@@]2(CCCN(C(=O)c3cc(C(F)(F)F)cc(C(F)(F)F)c3)C2)C1 | 2%[11.4 µM] | 1% | 0%[9.22 µM] | .
Nc1nc(-c2ccc3c(c2)OCCO3)cs1 | 25µM* | -2% | 1% | i
O=C(c1cc(-c2ccccc2)nc2ccccc12)N1CCN(c2ccccn2)CC1 | 20µM* | 0% | -2% | .
COc1ccc2c3c(ccc2c1)N[C@H](C(=O)O)CC3 | 3.2µM* | -1%[9.22 µM] | -2%[9.22 µM] | .
CC(C)C[C@@H](CC(=O)N[C@@H](CCCN)CC(=O)N[C@@H]1CCCC[C@H]1C(=O)N[C@H](CC(=O)N[C@@H](CCC(=O)O)CC(=O)O)Cc1c[nH]c2ccccc12)NC(=O)[C@@H]1CNCC[C@H]1N | . | 0% | . | .
CCn1c(SCC(=O)Nc2ccc(N3CCOCC3)c(Cl)c2)nnc1-c1ccc(N)cc1 | 13µM* | -1% | 2% | .
CCC(=O)Nc1cc(C)c(NC(=O)c2ccco2)cn1 | 1% | 0%[57.5 µM] | 0% | >57
SMILES | FLuc inh | HBB splicing | GFP derepression | PK Bst
CC(C)(C)[C@@]1(O)CCN2C[C@@H]3c4ccccc4CCc4cccc(c43)[C@@H]2C1 | -1% | 2% | 2% | .
COc1cccc(-c2nnc(Nc3nc4c(F)cccc4s3)o2)c1 | 13µM* | 2% | 0% | i
Cn1cccc1C(=O)N1CCC2(CCCN(C(=O)Nc3cccc(C#N)c3)C2)CC1 | 1%[11.4 µM] | 1% | 0%[9.22 µM] | .
N#Cc1nc(-c2ccc(F)cc2)oc1N1CCCC1 | 1%[25.5 µM] | . | 2%[20.6 µM] | 9.5*
OCCOCCNc1ncnc2c1cnn2-c1ccc(Cl)cc1 | 10µM* | . | 6%[20.6 µM] | 11*
COc1ccc(C(=O)Oc2c(CN3CCOCC3)cc(Cl)c3cccnc23)cc1 | 3% | 3% | 7.9µM* | >57
CC1CCc2nc(NC(=O)Cc3cccs3)sc2C1 (stereo unspecified) | -25% | 0% | 0% | .
O=C(Nc1cccnc1)c1cc(-c2cccs2)on1 | -16% | 1% | 1% | >57
COC(=O)c1[nH]c2ccc(C)cc2c1NC(=O)CN1CCCc2ccccc21 | 1% | 1%[1.84 µM] | 0% | 9.1*
COc1cccc(C(=O)Nc2ccc(C)cc2)c1 | 10µM* | 0% | 2% | ?
